# From the supplement of paper PMC7156485
# ± gives the standard deviation of the averaged measurements.
# System: HCC1569
# Assay: cell number relative to DMSO (% of DMSO); higher = more cells (less growth inhibition / toxicity)
# Conditions: concentration: 10 µM; 24 h
# Outline: (§1)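 Using 384-well plates with 800 cells per well in RPMI plus 10% FBS, HCC1569 and TDF cells were exposed to compounds at 10 µM, in triplicate, for 24 h at 37 °C. Imaging of six fields per well at ×10 followed H1.0 and DAPI staining. The reported quantity, H1.0 nuclear intensity or cell number, is a median of replicates given as percent of the plate control, and HCC1569 values were smoothed for positional effects.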
# 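Note: TDF denotes transformed human dermal fibroblasts of mesenchymal origin.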
row,Compound,cell number
1,Cc1cn(C2CC(N=[N+]=[N-])C(CO)O2)c(=O)[nH]c1=O (stereo not drawn) [3'-Azido-3'-deoxythymidine],104.8 ± 0.49
2,CNC(=O)c1cc(Oc2ccc(NC(=O)Nc3ccc(Cl)c(C(F)(F)F)c3)cc2)ccn1 [Sorafenib],45.9
3,CON=C(C(=O)NC1C(=O)N2C(C(=O)O)=C(COC(C)=O)CSC12)c1csc(N)n1 (stereo not drawn) [Cefotaxime Acid],107
4,Nc1ccccc1NC(=O)CCCCCCC(=O)Nc1ccccc1 [N~1~-(2-aminophenyl)-N~8~-phenyloctanediamide],98.8
5,COc1cc2oc(=O)ccc2cc1O [Isoscopoletine],105
6,CC(C)=CCCC(C)=CCCC(C)=CCSCC(=O)O [Farnesylthoiacetic acid],100
7,COc1ccccc1O [Guaiacol],103

# System: TDF
# Assay: as above
# Conditions: concentration: 10 µM; 24 h
# Outline: as §1
row,Compound,cell number
1,CN(C)CCC=C1c2ccccc2C=Cc2ccccc21.Cl [Cyclobenzaprine hydrochloride],103
2,C=CC(C)(C=Cc1ccc(O)cc1)CCC=C(C)C (stereo not drawn) [Bakuchiol],91.2 ± 4.6
3,CCCC(=O)NCCc1c2n(c3ccc(OC)cc13)CCCc1ccccc1-2,109
4,O=C(Nc1cccc(C(=O)Nc2ccc(S(=O)(=O)[O-])c3cc(S(=O)(=O)[O-])cc(S(=O)(=O)[O-])c23)c1)Nc1cccc(C(=O)Nc2ccc(S(=O)(=O)[O-])c3cc(S(=O)(=O)[O-])cc(S(=O)(=O)[O-])c23)c1.[Na+].[Na+].[Na+].[Na+].[Na+].[Na+],110
5,CC(C)(C)c1cnc(CSc2cnc(NC(=O)C3CCNCC3)s2)o1,102
6,CNCC(O)C(O)C(O)C(O)CO (stereo not drawn) [Meglumine],120
7,CCCCCCCCCCCC(CC1OC(=O)C1CCCCCC)OC(=O)C(CC(C)C)NC=O (stereo not drawn) [Tetrahydrolipistatin],99.2
8,O=c1cc(-c2ccccc2)oc2cc(O)cc(O)c12 [Chrysine],99.8
9,CCCCCC(O)C=CC1=C(CCCCCCC(=O)O)C(=O)CC1 (stereo not drawn) [Prostaglandin B1],108.4 ± 0.5
10,Br.CN(C)CCCC1(c2ccc(F)cc2)OCc2cc(C#N)ccc21 (stereo not drawn) [Citalopram hydrobromide],103
11,CSc1nc(N)c2ncn(C3OC(COP(=O)([O-])OP(=O)([O-])OP(=O)([O-])[O-])C(O)C3O)c2n1.[Na+].[Na+].[Na+].[Na+] (stereo not drawn) [2-Methylthioadenosine triphosphate tetrasodium],109
12,CCCN(CCC)C(=O)C(CCC(=O)O)NC(=O)c1ccccc1 (stereo not drawn) [Proglumide],112
13,"O=c1cc(-c2ccccc2)[nH]c2nc(Cl)ccc12 [7-Chloro-4-hydroxy-2-phenyl-1,8-naphthyridine]",20.4
14,O=C1Cc2c([nH]c3ccc(Br)cc23)-c2ccccc2N1 [Kenpaullone],93.1 ± 3.2
15,"S=c1ccss1 [1,2-Dithiole-3-thione]",103
16,OC1(c2ccc(Cl)cc2)CCN(Cc2c[nH]c3ccccc23)CC1,93
17,C=C(CC)C(=O)c1ccc(OCC(=O)O)c(Cl)c1Cl [Ethacrynic Acid],101
18,COc1cccc(OC)c1OCCNCC1COc2ccccc2O1.Cl (stereo not drawn) [WB-4101 hydrochloride],101
19,O=c1c(O)c(-c2ccc(O)cc2)oc2cc(O)cc(O)c12 [Kaempferol],93.9
20,CC1=C(C)C(=O)C(CCCCC#CCCCC#CCO)=C(C)C1=O [Docebenone],75.3
21,CCCCCCCCCC(=O)NC(CN1CCOCC1)C(O)c1ccccc1.Cl (racemic),91.9
22,"CN(C)CCC(c1ccc(Br)cc1)c1ccccn1.O=C(O)C=CC(=O)O (single isomer, unassigned; (+)) [(+)-Brompheniramine maleate]",79.5
23,CC(=O)NC(CSCC=C(C)CCC=C(C)C)C(=O)O (stereo not drawn),101
24,COc1ccc(Cl)cc1NC(=O)Nc1cc(C)nc2ccccc12 [N-(5-Chloro-2-methoxyphenyl)-N'-(2-methyl-4-quinolinyl)urea],103
25,O=c1onc2cnc3ccccc3n12,97.5
26,CC1(NC(=O)CBr)CCC(C(C)(C)NCC(O)COc2cccc3[nH]ccc23)CC1 (racemic),98.3
